Measured values taken from PubChem BioAssay (NCI).
“And” between values parts separate entries of the source, which are not always exact repeats. Identical values can stand only once. Compounds without any hit were thinned out: in the full panel of roughly 79,000, 15% have a hit. The source made the active and inactive calls. Rule as the data show it: active = growth inhibition above about 70%; inactive = the rest.

Assays:
[1] = NCI Yeast Anticancer Drug Screen. Data for the mlh1 strain (AID 171);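 also: 0% = growth of vehicle-treated control cultures of the same strain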; details: S. cerevisiae mlh1 strain growth inhibition, hits give high values
Method in brief: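 Growth of the mutant yeast strain after compound exposure, expressed as inhibition relative to vehicle-only controls.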

[2] = NCI Yeast Anticancer Drug Screen. Data for the sgs1 strain (AID 173);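 also: 0% = growth of vehicle-only control cultures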; details: S. cerevisiae sgs1 mutant, hits give high values
Method in brief: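 Growth of a yeast strain bearing a defined genetic alteration is measured after compound treatment. Inhibition is expressed relative to vehicle-only controls.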

[3] = NCI Yeast Anticancer Drug Screen. Data for the mlh1 rad18 strain (AID 175); details: S. cerevisiae mlh1 rad18 strain growth inhibition, hits give high values
Method in brief: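 Read-out is yeast growth inhibition, calculated against vehicle-only controls. The compound was applied to a strain engineered with DNA damage repair alterations.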

[4] = NCI Yeast Anticancer Drug Screen. Data for the rad18 strain (AID 177); details: S. cerevisiae rad18 mutant growth inhibition, hits give high values
Method in brief: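 Growth of the mutant yeast strain after compound exposure, normalised to vehicle-only cultures.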

[5] = NCI Yeast Anticancer Drug Screen. Data for the rad52 strain (AID 147);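 also: 0% = growth of vehicle-treated control cultures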; details: S. cerevisiae rad52 mutant growth inhibition, hits give high values
Method in brief: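 Compounds are applied to a genetically defined yeast strain lacking normal DNA damage repair, and inhibition of growth is expressed relative to cultures given vehicle only.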

[6] = NCI Yeast Anticancer Drug Screen. Data for the wt1 strain (AID 149);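 also: 0% = growth of vehicle-treated wt1 cultures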; details: S. cerevisiae wt1 strain (SPY 50644) growth inhibition, hits give high values
Method in brief: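 Compounds are added to wt1 yeast cultures. Growth is then measured. Inhibition is expressed relative to vehicle-treated controls.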

[7] = NCI Yeast Anticancer Drug Screen. Data for the rad50EPP+ strain (AID 151);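 also: 0% = growth of vehicle-treated control cultures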; details: S. cerevisiae rad50 mutant strain, hits give high values
Method in brief: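 Compounds were applied to the rad50EPP+ yeast strain, which bears a defined DNA repair alteration, and growth inhibition was determined relative to vehicle-treated cultures.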

[8] = NCI Yeast Anticancer Drug Screen. Data for the rad50 strain (AID 155);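 also: 0% = growth of vehicle-only cultures of the same strain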; details: S. cerevisiae rad50 strain growth inhibition, hits give high values
Method in brief: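 Inhibition values express reduced yeast growth in compound-treated cultures relative to vehicle-treated controls.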

[9] = NCI Yeast Anticancer Drug Screen. Data for the mec2-1 strain (AID 157); details: S. cerevisiae mec2-1 strain, hits give high values
Method in brief: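 Strain: mec2-1 (DNA repair/cell cycle alteration). Compound exposure, then growth measured; inhibition expressed relative to vehicle.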

[10] = NCI Yeast Anticancer Drug Screen. Data for the rad14 strain (AID 159);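 also: 0% = growth of vehicle-treated control cultures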; details: S. cerevisiae rad14 strain growth inhibition, hits give high values
Method in brief: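 A mutant yeast strain defective in DNA damage repair is treated with compound; inhibition of its growth is scored against untreated, vehicle-exposed cultures.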

[11] = NCI Yeast Anticancer Drug Screen. Data for the sgs1 mgt1 strain (AID 161);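 also: 0% = growth of cultures given vehicle only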; details: S. cerevisiae sgs1 mgt1 strain, hits give high values
Method in brief: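 Inhibition of yeast growth, normalised to vehicle-treated controls, is reported for a strain bearing genetic alterations in DNA damage repair.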

[12] = NCI Yeast Anticancer Drug Screen. Data for the CLN2oe strain (AID 163);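 also: 0% = growth of vehicle-only control cultures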; details: S. cerevisiae CLN2oe strain, hits give high values
Method in brief: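 Growth of a genetically modified yeast strain is measured after compound exposure and compared with cultures given vehicle alone.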

[13] = NCI Yeast Anticancer Drug Screen. Data for the cln2 rad14 strain (AID 165);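 also: 0% = growth equal to vehicle treated cultures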; details: S. cerevisiae cln2 rad14 strain, hits give high values
Method in brief: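 Compounds are applied to the cln2 rad14 yeast strain, and growth is then compared with that of vehicle-treated cultures to give inhibition.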

[14] = NCI Yeast Anticancer Drug Screen. Data for the bub3 strain (AID 167); details: S. cerevisiae bub3 mutant strain, hits give high values
Method in brief: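 Steps: expose the mutant yeast strain to compound; grow alongside vehicle-treated cultures; measure growth; express inhibition against the vehicle cultures.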

[15] = NCI Yeast Anticancer Drug Screen. Data for the wt2 strain (AID 169);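 also: 0% = growth of vehicle-treated yeast cultures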; details: S. cerevisiae wt2 strain growth inhibition, hits give high values
Method in brief: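 This strain belongs to a panel of yeast strains with defined genetic alterations in DNA damage repair or cell cycle control. Compounds are applied, and growth inhibition is measured against vehicle-treated cultures.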

[16] = at 5.0 µM (retest, dose inferred, filed as 0.5)
[17] = at 50.0 µM (retest, dose inferred, filed as 5.0)

Measured: growth inhibition

O=C(Nc1ccc2c(c1)Cc1c-2ccc([N+](=O)[O-])c1F)C(F)(F)F
active: [3]; [17] 79%
inactive: [1]; at 1.2 µM 5% | [1]; at 3.7 µM 3% | [1]; at 11.0 µM 3% | [1]; at 33.0 µM 2% | [1]; at 100.0 µM 2% | [2]; at 1.2 µM 1% | [2]; at 3.7 µM 3% | [2]; at 11.0 µM -1% | [2]; at 33.0 µM 1% | [2]; at 100.0 µM 3% | [3]; [16] 62% | [3]; at 50.0 µM 18.4% | [4]; at 1.2 µM 4% | [4]; at 3.7 µM 0% | [4]; at 11.0 µM -25% | [4]; at 33.0 µM 5% | [4]; at 100.0 µM 9%

COc1ccc(/C(C#N)=C/c2ccc(OC)c(OC)c2)cc1
active: [8]; [17] 83% | [9]; [17] 92% | [14]; [17] 75% | [3]; [17] 81%
inactive: [5]; at 1.2 µM 10% | [5]; at 3.7 µM -6% | [5]; at 11.0 µM -1% | [5]; at 33.0 µM -13% | [5]; at 100.0 µM 21% | [6]; at 1.2 µM -37% | [6]; at 3.7 µM -21% | [6]; at 11.0 µM -22% | [6]; at 33.0 µM -23% | [6]; at 100.0 µM 0% | [7]; at 1.2 µM -17% | [7]; at 3.7 µM 0% | [7]; at 11.0 µM 8% | [7]; at 33.0 µM 60% | [7]; at 100.0 µM 54% | [8]; at 1.2 µM 2% | [8]; at 3.7 µM -4% | [8]; [16] 46% | [8]; at 11.0 µM -12% | [8]; at 33.0 µM 6% | [8]; at 50.0 µM 15.1% and 51.5% | [8]; at 100.0 µM 14% | [9]; at 1.2 µM -11% | [9]; at 3.7 µM -7% | [9]; [16] 56% | [9]; at 11.0 µM -21% | [9]; at 33.0 µM -10% | [9]; at 50.0 µM 43.8% and 38% | [9]; at 100.0 µM 18% | [10]; at 1.2 µM -17% | [10]; at 3.7 µM -29% | [10]; at 11.0 µM -27% | [10]; at 33.0 µM -13% | [10]; at 100.0 µM 32% | [11]; [16] -15% | [11]; [17] 57% | [11]; at 50.0 µM 46.8% | [12]; at 1.2 µM 13% | [12]; at 3.7 µM 9% | [12]; at 11.0 µM -2% | [12]; at 33.0 µM 0% | [12]; at 100.0 µM -5% | [13]; [16] 55% | [13]; [17] 60% | [13]; at 50.0 µM 7.8% | [14]; at 1.2 µM -5% | [14]; at 3.7 µM -3% | [14]; [16] 10% | [14]; at 11.0 µM 2% | [14]; at 33.0 µM 9% | [14]; at 50.0 µM 50.2% | [14]; at 100.0 µM 51% | [15]; at 1.2 µM -49% | [15]; at 3.7 µM -35% | [15]; at 11.0 µM -21% | [15]; at 33.0 µM -5% | [15]; at 100.0 µM 21% | [1]; at 1.2 µM -8% | [1]; at 3.7 µM 2% | [1]; at 11.0 µM 10% | [1]; at 33.0 µM 28% | [1]; at 100.0 µM 40% | [2]; at 1.2 µM -8% | [2]; at 3.7 µM -13% | [2]; at 11.0 µM -20% | [2]; at 33.0 µM 2% | [2]; at 100.0 µM 16% | [3]; [16] 30% | [3]; at 50.0 µM 26.1% and 58.4% | [4]; at 1.2 µM -13% | [4]; at 3.7 µM -17% | [4]; at 11.0 µM -13% | [4]; at 33.0 µM 0% | [4]; at 100.0 µM 13%

c1ccc(N2N=C3N(c4ccccc4)C2N3c2ccccc2)cc1
active: [5]; at 100.0 µM 93% | [6]; at 100.0 µM 93% | [8]; at 33.0 µM 70% | [8]; [17] 97% | [8]; at 50.0 µM 81% | [8]; at 100.0 µM 92% | [9]; [17] 98% | [9]; at 100.0 µM 93% | [10]; at 100.0 µM 92% | [11]; at 50.0 µM 81% | [12]; at 100.0 µM 92% | [13]; [17] 75% | [14]; at 33.0 µM 80% | [14]; [17] 81% | [14]; at 50.0 µM 82.5% | [14]; at 100.0 µM 92% | [15]; at 100.0 µM 94% | [1]; at 100.0 µM 93% | [2]; at 100.0 µM 93% | [3]; [17] 99% | [3]; at 50.0 µM 77.5% | [4]; at 100.0 µM 94%
inactive: [5]; at 1.2 µM -19% | [5]; at 3.7 µM -14% | [5]; at 11.0 µM 4% | [5]; at 33.0 µM 57% | [6]; at 1.2 µM -46% | [6]; at 3.7 µM -41% | [6]; at 11.0 µM -16% | [6]; at 33.0 µM 34% | [7]; at 1.2 µM -13% | [7]; at 3.7 µM -8% | [7]; at 11.0 µM -5% | [7]; at 33.0 µM 6% | [7]; at 100.0 µM 1% | [8]; at 1.2 µM 1% | [8]; at 3.7 µM 7% | [8]; [16] 43% | [8]; at 11.0 µM 26% | [9]; at 1.2 µM -19% | [9]; at 3.7 µM -22% | [9]; [16] 35% | [9]; at 11.0 µM 3% | [9]; at 33.0 µM 44% | [9]; at 50.0 µM 69.2% | [10]; at 1.2 µM -33% | [10]; at 3.7 µM -36% | [10]; at 11.0 µM -20% | [10]; at 33.0 µM 20% | [11]; [16] -16% | [11]; [17] 57% | [12]; at 1.2 µM -12% | [12]; at 3.7 µM -7% | [12]; at 11.0 µM -10% | [12]; at 33.0 µM 51% | [13]; [16] 28% | [13]; at 50.0 µM 59.5% | [14]; at 1.2 µM -6% | [14]; at 3.7 µM -1% | [14]; [16] 28% | [14]; at 11.0 µM 29% | [15]; at 1.2 µM -17% | [15]; at 3.7 µM -7% | [15]; at 11.0 µM 1% | [15]; at 33.0 µM 44% | [1]; at 1.2 µM -28% | [1]; at 3.7 µM -22% | [1]; at 11.0 µM -7% | [1]; at 33.0 µM 37% | [2]; at 1.2 µM 2% | [2]; at 3.7 µM -29% | [2]; at 11.0 µM 2% | [2]; at 33.0 µM 41% | [3]; [16] 38% | [4]; at 1.2 µM 12% | [4]; at 3.7 µM 10% | [4]; at 11.0 µM -3% | [4]; at 33.0 µM 60%
